Measurements taken from PubChem BioAssay AID504437 (Emory University Molecular Libraries Screening Center, 2011).
The whole screen tested about 2,100 compounds, of which about 940 (45%) were called active.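 The calls were made as follows: active = mean of three repeat readings of reporter signal inhibition above a set limit (cut at about 70% in these data); inactive = the rest.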 The set was probably picked from earlier hits. Many of the other results were omitted from the sample, so actives are more common in it than they were.

experiment: CHOP promoter reporter blockers, replicate testing – cell-based, confirmation (AID 504437); settings: CHO-CHOP promoter luciferase reporter, tunicamycin-induced, luminescence; at 10 µM; hits give high values;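 also: 0% = tunicamycin plus vehicle and 100% = wells lacking tunicamycin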

Structure (SMILES)	inhibition
O=C(CSC1c2ccccc2-c2ccccc21)N/N=C/c1ccccc1	70.5% (active)
CCCCCCN=C(CC)c1c(O)n(CCCC)c(=O)[nH]c1=O	118% (active)
